The nature of assay [1]: APR_HepG2_CellCycleArrest_24hr: Apredica 24-hour HepG2 Assay for Cell Cycle Arrest (AID 2282905).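 Note: cell cycle arrest scored as ratio of 2N to 4N nuclear DNA content.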 The settings on record: imaging, actives raise or lower the signal. Summed up: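 After 24 h exposure at 0.39–200 uM in 0.5% DMSO, fixed cells received Hoechst 33342 staining. Imaging quantified per-nucleus DNA content; gain or loss fitted against DMSO controls.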
Assay [2] can be described thus: APR_HepG2_NuclearSize_24hr: Apredica 24-hour HepG2 Assay for Nuclear Size (AID 2282907). The settings on record: high-content imaging, actives raise or lower the signal. Summed up: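 Nuclear size from Hoechst 33342-stained, formaldehyde-fixed HepG2 nuclei imaged by high-content microscopy, after 24 h dosing at ten concentrations from 0.39 to 200 uM in 0.5% DMSO; gain or loss relative to DMSO baseline.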

The nature of assay [3]: APR_HepG2_MicrotubuleCSK_24hr: Apredica 24-hour HepG2 Assay for Microtubule CSK Stabilty (AID 2282909). The settings on record: HepG2 microtubule cytoskeleton imaging, actives raise or lower the signal. Summed up:
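Fixed HepG2 cells were stained for alpha-tubulin and imaged after 24 hr exposure to ten concentrations spanning 0.39–200 uM in 0.5% DMSO. Signal change was fitted in both directions relative to DMSO; taxol was the positive control.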

The nature of assay [4]: APR_HepG2_MitoticArrest_24hr: Apredica 24-hour HepG2 Assay for Mitotic Arrest (AID 2282910). The settings on record: high-content imaging, actives raise or lower the signal. Summed up:
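High-content imaging of fixed HepG2 cells labeled with Hoechst 33342 and anti-phospho-histone H3, after 24 h treatment. Ten concentrations 0.39 to 200 uM in duplicate, final DMSO 0.5%; changes fitted both directions relative to DMSO.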

Assay [5] in a line: APR_HepG2_MitoMembPot_24hr: Apredica 24-hour HepG2 Assay for Mitochondrial Membrane Potential (AID 2282911). The settings on record: imaging, actives raise or lower the signal. Summed up: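 HepG2 human liver cells were exposed 24 hr to compounds at 0.39–200 uM (final DMSO 0.5% v/v) in duplicate. MitoTracker Red CMXRos (250 nM, 30 min) was loaded before formaldehyde fixation; fluorescence was imaged by ArrayScan HCS and fitted bidirectionally versus DMSO.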

Assay [6] in a line: APR_HepG2_MitoMass_24hr: Apredica 24-hour HepG2 Assay for Mitochondrial Mass (AID 2282912). The settings on record: high-content imaging, actives raise or lower the signal. Summed up: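 Endpoint is MitoTracker Red CMXRos (250 nM, 30 min, pre-fixation) intensity from 20x high-content imaging, nuclei located by Hoechst. Human HepG2 cells received ten concentrations from 0.39 to 200 uM in 0.5% DMSO for 24 hr, duplicate wells. Bidirectional fit relative to DMSO.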

Assay [7] can be described thus: APR_HepG2_p53Act_24hr: Apredica 24-hour HepG2 Assay for p53 Activation (AID 2282913).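 Note: p53 protein immunofluorescence averaged per cell in HepG2 with Hoechst nuclei.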 The settings on record: high-content imaging, actives raise or lower the signal. Summed up: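 HepG2 cells exposed 24 hr to compounds at 0.39–200 uM (10 concentrations, duplicate), final DMSO 0.5% v/v. After formaldehyde fixation and Triton permeabilization, p53 was immunolabeled (sheep anti-p53, Cy5 secondary) with Hoechst 33342 nuclear counterstain, then imaged by high-content fluorescence microscopy.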

Assay [8] is described as follows: APR_HepG2_CellCycleArrest_72hr: Apredica 72-hour HepG2 Assay for Cell Cycle Arrest (AID 2282914). Particulars: high-content imaging, actives raise or lower the signal. Summed up:
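HepG2 cells were exposed to compounds at 0.39–200 uM (0.5% v/v DMSO final, duplicates) for 72 hr, fixed in 3.7% formaldehyde, permeabilized and stained with Hoechst 33342. Nuclear DNA content was quantified by high-content imaging; gain or loss of signal was fitted bidirectionally against DMSO.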

The nature of assay [9]: APR_HepG2_CellLoss_72hr: Apredica 72-hour HepG2 Assay for Cell Loss (AID 2282915). Particulars: high-content imaging. Summed up:
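Cell number comes from Hoechst 33342-labelled nuclei, imaged at 20x after 3.7% formaldehyde fixation. Dosing was 0.39–200 uM, ten concentrations in duplicate, 0.5% DMSO final, for 72 h. Bidirectional fit relative to DMSO baseline.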

A short description of assay [10]: APR_HepG2_CellLoss_24hr: Apredica 24-hour HepG2 Assay for Cell Loss (AID 2282908).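 For AC50: fit in both directions so a hit may be cell loss or gain.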 The settings on record: high-content imaging. Summed up:
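Nuclei stained with Hoechst 33342 after formaldehyde fixation (3.7%) were imaged at 20x to count cells. Exposure lasted 24 hr, at ten concentrations from 0.39 to 200 uM in duplicate, with 0.5% v/v DMSO. Fit bidirectional, relative to DMSO.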

Experimental findings from PubChem BioAssay (EPA / NIEHS) are described below.

The term AC50 denotes the concentration giving half of the maximal activity seen.

Activity calls are given as the source filed them. Rule for the calls: active = hit-call score of the fitted dose curve at least 0.9, where 1 is the maximum; inactive = score below 0.9.

Consider `C=CC(N)=O`, for which the result in assay [1], in [2], in assay [3], in assay [4], in assay [5] and in assay [6] was inactive. The molecule was called inactive in assay [7], in assay [8] and in assay [9].
As to `Nn1cnnc1`, the call in assay [1], in assay [2], in assay [10], in assay [3], in assay [4] and in assay [5] was inactive. Also, the call in assay [6], in [7], in [8] and in assay [9] was inactive.
Consider `Cc1cccc([N+](=O)[O-])c1`, for which the molecule was called inactive in assay [1], in [2], in assay [10], in assay [3], in [4] and in assay [5]. The result in assay [6], in [7], in assay [8] and in assay [9] was inactive.
Take `Cc1ccc(O)c(C)c1`: the molecule was called inactive in assay [1], in assay [2], in assay [3], in assay [4], in assay [5] and in [6]. The result in [7], in assay [8] and in assay [9] was inactive.
As to `C[C@]12CCC(=O)C=C1CC[C@@H]1[C@@H]2CC[C@@]2(C)[C@H]1CC[C@]2(C)O`, the result in assay [1], in assay [2], in assay [3], in assay [4], in assay [5] and in assay [6] was inactive. For the same molecule, the molecule was called inactive in assay [7], in assay [8] and in [9].
For `CC(C)(c1ccccc1)c1ccc(O)cc1`, the result in assay [1], in assay [2], in assay [3], in [4], in assay [5] and in [6] was inactive. Also, the call in [7] and in assay [8] was inactive. For the same molecule, in [9], the AC50 is 63.3 µM (active).
In the case of `C=CC(=O)NCNC(=O)C=C`, the outcome in [1], in assay [2], in assay [10], in assay [3], in assay [4] and in assay [5] was inactive. Moreover, the molecule was classed as inactive in assay [6], in assay [7], in assay [8] and in assay [9].
Turning to `COc1ccc(O)c(C(C)(C)C)c1`, the molecule was called inactive in [1], in [2], in assay [3], in [4], in assay [5] and in assay [6]. For the same molecule, the call in assay [7], in [8] and in assay [9] was inactive.
Regarding `ClC(Cl)=C(c1ccc(Cl)cc1)c1ccc(Cl)cc1`, the result in assay [1], in [2] and in assay [3] was inactive. Moreover, the concentration at half-maximal activity (AC50) was 60.7 µM (active) in [4]; 23.2 µM (active) in assay [5]; 50.4 µM (active) in [6]; 57.2 µM (active) in assay [7]; 17 µM (active) in assay [8]; 50 µM (active) in [9].
Turning to `CCC(=O)O[C@H]1CC[C@H]2[C@@H]3CCC4=CC(=O)CC[C@]4(C)[C@H]3CC[C@]12C`, the call in assay [1], in assay [2], in assay [3], in assay [5], in [7] and in [8] was inactive. Further, the AC50 in assay [10] is 107 µM (active); in assay [4], 116 µM (active); in [6], 107 µM (active); in [9] it was 125 µM (active).
Take `Cc1cc2c3c(c1)C(c1ccccc1)=N[C@@H](NC(=O)c1ccncc1)C(=O)N3CC2`: the result in assay [1], in assay [2], in assay [10], in [3], in [4] and in [5] was inactive. The molecule was called inactive in assay [6], in assay [7] and in [8]. The AC50 in assay [9] is 90.9 µM (active).
For the molecule `O=C(NC(=O)c1cc(F)c(F)cc1Cl)Nc1cc(F)ccc1N1CCC(C(=O)O)CC1`, the call in assay [1], in [2], in [3], in assay [4], in assay [5] and in assay [6] was inactive. Moreover, the molecule was classed as inactive in assay [7], in assay [8] and in assay [9].
`CCCCCCCCCC[N+](C)(C)CCCCCCCCCC`: the AC50 in assay [1] is 43 µM (active); in [3], 10.9 µM (active); in assay [4] it was 4.34 µM (active); in [5], 26 µM (active); in [8], 48.2 µM (active); in assay [9] it was 3.25 µM (active). Besides, the outcome in assay [2], in assay [6] and in assay [7] was inactive.
`O=S(=O)(O)C(F)(F)C(F)(F)C(F)(F)C(F)(F)F`: the result in assay [1], in assay [2], in [3], in assay [4], in assay [5] and in assay [6] was inactive. The molecule was classed as inactive in assay [7], in [8] and in assay [9].
Consider `O=C(O)C(F)(F)C(F)(F)C(F)(F)C(F)(F)C(F)(F)F`, for which the molecule was called inactive in [1], in assay [2], in [3], in assay [4], in assay [5] and in assay [6]. Further, the molecule was classed as inactive in assay [7], in [8] and in assay [9].
On to `Cc1cc(-c2ccc(N)c(C)c2)ccc1N`, for which the molecule was classed as inactive in [1], in assay [2], in assay [10], in assay [3], in [4] and in assay [5]. Besides, the molecule was classed as inactive in assay [6], in assay [7] and in assay [9]. Moreover, in assay [8], the AC50 is 66.7 µM (active).
Regarding `Clc1ccc(C(c2ccccc2Cl)C(Cl)(Cl)Cl)cc1` (centres undefined), the AC50 was 52.2 µM (active) in assay [1]; 70.5 µM (active) in [10]; 74.4 µM (active) in assay [3]; 69.4 µM (active) in assay [4]; 65.7 µM (active) in [6]; 75.5 µM (active) in [7]. The AC50 in assay [8] is 24.6 µM (active); in assay [9] it was 70.6 µM (active). Besides, the molecule was called inactive in assay [2] and in [5].
`CC#Cc1cc(C)nc(Nc2ccccc2)n1`: the outcome in assay [1], in assay [2], in assay [3], in [4], in assay [5] and in assay [6] was inactive. Also, the result in assay [7] was inactive. Moreover, the AC50 was 96.1 µM (active) in [8] and 69.8 µM (active) in [9].
